In the library only some 1.7% were active in any assay of this set; here they are far more common.
PTPN22 inh 2 = blocks human PTPN22 phosphatase activity. Q9Y2R2. 0.21% of 96,000 active. recombinant LYP catalytic domain, DiFMUP fluorescence. inhibition, % at 2 µM;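 active = inhibition at 2 µM at or above a set limit, the screen mean plus 3 SD, cut at about 24% in these data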;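 also: 0% = DMSO with enzyme and 100% = enzyme fully blocked by orthovanadate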
Target sequence (Q9Y2R2 whole entry, looked up, the tested form may be a part): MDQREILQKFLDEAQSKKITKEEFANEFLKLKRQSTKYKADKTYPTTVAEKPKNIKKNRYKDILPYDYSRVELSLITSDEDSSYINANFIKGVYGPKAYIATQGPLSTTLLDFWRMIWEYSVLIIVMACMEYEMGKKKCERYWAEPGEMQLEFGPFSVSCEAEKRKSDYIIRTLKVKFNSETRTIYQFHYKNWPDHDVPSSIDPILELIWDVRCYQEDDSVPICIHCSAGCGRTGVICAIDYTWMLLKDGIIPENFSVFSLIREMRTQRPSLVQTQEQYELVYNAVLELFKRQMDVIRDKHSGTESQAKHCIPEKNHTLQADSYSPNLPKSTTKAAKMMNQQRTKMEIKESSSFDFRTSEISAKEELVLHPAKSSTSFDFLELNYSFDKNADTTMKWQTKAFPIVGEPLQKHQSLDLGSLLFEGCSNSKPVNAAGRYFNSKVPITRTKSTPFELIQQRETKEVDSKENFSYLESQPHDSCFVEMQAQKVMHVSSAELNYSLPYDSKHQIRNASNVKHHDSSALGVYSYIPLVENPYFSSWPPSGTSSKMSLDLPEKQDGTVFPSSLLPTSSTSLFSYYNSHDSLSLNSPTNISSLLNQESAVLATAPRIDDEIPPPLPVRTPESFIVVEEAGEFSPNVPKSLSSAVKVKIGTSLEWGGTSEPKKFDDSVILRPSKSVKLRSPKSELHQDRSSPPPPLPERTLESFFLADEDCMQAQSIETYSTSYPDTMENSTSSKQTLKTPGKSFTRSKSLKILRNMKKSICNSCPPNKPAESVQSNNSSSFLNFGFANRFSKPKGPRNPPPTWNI
PLK1 inh = blocks human PLK1 kinase activity. recombinant PLK1 kinase, TR-FRET peptide phosphorylation. 0.53% of 97,000 active. P53350. inhibition, % at 10 µM;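 active = inhibition of 50% or more in the single-concentration screen; inactive = inhibition below 50%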;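 also: 0% = DMSO max control and 100% = H-89 dihydrochloride min control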
Pyk2 oligo antag = blocks oligomerization of human Pyk2 in cells | Q293 cells, Pyk2 FERM NanoBiT luminescence; active compounds read low | z-score (the deposit names both 25 µM and 10 µM) | 0.83% of 99,000 active | AID 1347419;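 active = Z-score of -3 or lower, scaled per plate to the spread of control and sample wells; inactive = z-score above -3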;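 also: negative z-score means lost luminescence so less FERM oligomerization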
Plk1 PBD FP = Plk1 (human) PBD binding inhibition; P53350; Plk1 PBD phosphopeptide binding, fluorescence polarization; inhibition, %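 (tested at about 20 µM)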; 0.13% of 97,000 active; in the data active = inhibition above about 34%, passing the limit was not always enough
LYP act = activators of human LYP (PTPN22) phosphatase; Q9Y2R2; recombinant LYP, DiFMUP fluorescence; 0 = plate median, 100 = signal doubled; activation, % at 2 µM; 0.11% of 96,000 active;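 active = activation at 2 µM above a set limit, the mean plus 5 SD, cut at about 37% in these data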
Active calls of the source: *; · = not tested or not shown.

SMILES | PTPN22 inh 2 | PLK1 inh | Pyk2 oligo antag | Plk1 PBD FP | LYP act
Cc1cc(SCC(=O)N/N=C/c2ccc(O)c(O)c2O)c(C)cc1Br | 57* | 17 | -0.11 | -5 | -57
CCCc1cc2c(=O)c(-c3ccc4c(c3)OCCO4)coc2cc1OC(=O)c1ccco1 | 7 | -12 | -3* | 27 | -5
N#CC1=C2SCC(O)(c3ccccc3)N2C(=O)CC1c1cccs1 (stereo not given) | -7 | 3 | -1 | -11 | 4
CCN(CC(=O)Nc1ccc2c(c1)OC(F)(F)O2)Cc1nc2ccccc2c(=O)[nH]1 | -7 | 2 | -3.9* | -9 | 8
Cc1ccc(SCC2CNc3nc4ccccc4c(=O)n32)c(C)c1 (stereo not given) | 10 | -13 | -0.35 | -16 | -7
O=C(NC(C(=O)N/N=C/c1ccccc1)c1n[nH]c(=O)c2ccccc12)c1ccccc1 (stereo not given) | 26* | -16 | -0.23 | -15 | -24
CC(C)OCC(O)CS(=O)Cc1ccccc1 (stereo not given) | -10 | 2 | 0.27 | 9 | 14
Cc1cc(C)nc(N(C#N)Cc2ccc(Br)cc2)n1 | -1 | -13 | -3.1* | -16 | 0
COc1ccc(CNC(=O)c2ccc3c(c2)N(C)C(=O)CS3=O)cc1 (stereo not given) | -12 | -3 | · | 8 | 8
C=CCn1c(SCC(=O)Nc2sccc2C(N)=O)nc2ccccc2c1=O | 0 | -11 | -2.6 | 13 | 2
CN1CCN(S(=O)(=O)c2cccc(S(=O)(=O)c3cccc(S(=O)(=O)N4CCN(C)CC4)c3)c2)CC1 | 7 | 3 | 0.78 | -21 | -5
COc1cc(C2SCC(=O)N2c2nnc(C34CC5CC(CC(C5)C3)C4)s2)cc(OC)c1OC (stereo not given) | 14 | -1 | -0.13 | 17 | -9
CCOC(=O)c1cc(C)n(S(=O)(=O)c2ccc(C)cc2)c1C | 8 | -13 | 0.16 | -2 | -7
Cc1ccc(-n2ncc3c(=O)n(CC(=O)OCc4ccccc4)cnc32)cc1 | 4 | -10 | 0.84 | 7 | -4
CCCCNc1c2c3c(cccc3n(C)c1=O)C(=O)c1ccccc1-2 | -8 | -129 | -2.7 | -138 | 7
CCn1c(SCC(=O)Nc2nccs2)nnc1-c1ccc(C)cc1 | 4 | 16 | -0.01 | -10 | -6
COc1cccc(C(=O)NCCC2=CCCCC2)c1 | 4 | 1 | 0.67 | -12 | -6
CCOc1cc(-c2cc(-c3ccc(C)cc3)nc(N)c2C#N)ccc1O | 4 | -4 | -3.8* | -31 | -2
COCCn1c(SCC(=O)NCc2ccc3c(c2)OCO3)nnc1-c1c[nH]c2ccccc12 | · | 63* | · | -4 | ·
CSc1ccc(-c2nnn(Cc3ccc(C)cc3)n2)cc1 | 1 | -31 | 0.57 | 6 | 1
N#CC1=C2SCC(O)(c3ccccc3)N2C(=O)CC1c1ccccc1F (stereo not given) | -5 | -8 | -3* | 4 | 7
COc1ccccc1N1CCN(C(=O)CCn2c(=O)[nH]c3ccsc3c2=O)CC1 | -1 | -2 | 0.18 | -22 | -1
CCCn1c(NC(=O)c2cccc(S(=O)(=O)N3CCCC3)c2)nc2ccccc21 | · | · | -3.9* | · | ·
CCN(CC)CCn1c2ccccc2c2cnc(N)c(C#N)c21 | 1 | 52* | -0.46 | -19 | -1
CCN1CCN(CCNC(=O)C2CCN(Cc3nc(-c4ccc(Cl)cc4)oc3C)CC2)CC1 | · | 65* | · | -20 | ·
SMILES | PTPN22 inh 2 | PLK1 inh | Pyk2 oligo antag | Plk1 PBD FP | LYP act
O=C(Cn1cnc2c(cnn2-c2ccccc2)c1=O)OCc1ccccc1 | 6 | 50* | 0.42 | -23 | -6
O=C(CSc1nc(-c2ccccc2)c(-c2ccccc2)[nH]1)NCc1ccco1 | -2 | -10 | -0.27 | -2 | 4
Cc1noc(C)c1COC(=O)c1cc(C)n(-c2ccccc2)c1C | 0 | -10 | -3.1* | 23 | -2
CC(C)c1ccc(N2C(=O)CC(Sc3nc4ccccc4o3)C2=O)cc1 (stereo not given) | 24* | -7 | 0.17 | -18 | -22
O=C(CSc1nnc(-c2ccc(OC(F)F)cc2)o1)NCc1cccs1 | 7 | -6 | 0.87 | -43 | -6
CCc1nnc(NC(=O)Cc2ccc(OCc3c(C)noc3C)cc2)s1 | 9 | -11 | -0.13 | -17 | -12
COCCn1nnnc1C(c1ccc2ncccc2c1)N1CCN(c2ccccc2F)CC1 (stereo not given) | 0 | -12 | -1.9 | -10 | -2
CN(C)CCCNc1cc(Cl)c(S(=O)(=O)N2CCCCC2)cc1C(=O)O | -7 | -13 | 1 | 16 | 2
CCc1nc(Nc2ccc3c(c2)OCCO3)c2oc3ccccc3c2n1 | 7 | -5 | -3.4* | 8 | -6
CCOc1ccc(CCNC(=O)C2CC(=O)N(C3CCCC3)C2)cc1OCC (stereo not given) | -3 | -5 | 2.1 | -2 | 3
COc1ccc(S(=O)(=O)N2CC3CCCN3c3cc(C(F)(F)F)ccc32)cc1 (stereo not given) | 25* | -5 | -1.4 | 4 | -22
COCCNC(=O)c1ccccc1NC(=O)c1ccc(Cl)c(S(=O)(=O)Nc2ccc(C)cc2C)c1 | 4 | -10 | -3.2* | -7 | 1
COC(=O)Cn1nc(-c2ccccc2)c2ccccc21 | -3 | 32 | 0.86 | 36 | 0
C=CCn1c(SCC(=O)c2c(N)n(CCC)c(=O)n(C)c2=O)nc2sc(CC)cc2c1=O | -6 | -2 | 0.04 | -27 | 2
CCc1ccc(NSc2ccccc2[N+](=O)[O-])cc1 | 15 | 5 | -3* | -27 | -10
CCOc1cc(/C=C(\C#N)c2[nH]nc(N)c2C#N)ccc1O | 1 | 69* | -3.1* | -5 | 0
CCCCCCn1c(CN2CCN(C(=O)OCC)CC2)nc2c1c(=O)n(C)c(=O)n2C | 8 | -6 | 1.7 | -15 | -7
CCOC(=O)/C(=C\c1ccccc1)C(=O)c1cc(C(C)=O)c(Nc2ccccc2)s1 | -8 | -4 | -3* | -4 | 8
COc1ccc(NC(=O)C2CCCO2)cc1Cl (stereo not given) | 24* | -6 | 0.57 | -9 | -25
O=C(Nc1c(Cl)cc(Cl)cc1C(=O)NCc1cccnc1)c1ccc(Cl)cc1Cl | 3 | -8 | 0.29 | 57* | 2
Cc1ccc(-c2nnc(CSc3nnc(COc4cccc5ccccc45)n3-c3ccccc3)o2)cc1 | 33* | -13 | -0.37 | 47* | -33
O=C(CN(C(=O)Cn1nnc(-c2cccs2)n1)c1ccc2c(c1)OCCO2)NCc1ccccc1 | -24 | 10 | -3* | -15 | 28
CCc1nnc(NC(=O)CSc2nnc(CSc3nc(C)cc(C)n3)o2)s1 | 3 | -12 | 0.95 | -8 | -6
O=C(NNC(=O)c1ccc2ccccc2c1O)c1ccccc1Cl | 24* | -17 | 1.1 | 5 | -20

From PubChem
